Compounds without any hit were thinned out: in the full panel of roughly 83,000, 20% have a hit.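 Treatment: one concentration, 48 hours, 96-well format. Scoring: percent growth, with anything below 10 considered active.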 Active and inactive are the calls of the source.
Columns and labels:
Assay in all cases: NCI-60 one-dose screen, 48 h (100 = growth as untreated, 0 = no growth, -100 = all killed)
Details in all cases: 10 µM unless noted
NCI-H23 lung = tested on: NCI-H23 lung
NCI-H226 lung = tested on: NCI-H226 lung
NCI-H322M lung = tested on: NCI-H322M lung
HOP-62 NSCLC = tested on: HOP-62 NSCLC
NCI-H460 lung = tested on: NCI-H460 lung
HOP-92 NSCLC = tested on: HOP-92 NSCLC
NCI-H522 lung = tested on: NCI-H522 lung
A549/ATCC NSCLC = tested on: A549/ATCC NSCLC
786-0 renal = tested on: 786-0 renal
COLO 205 colon = tested on: COLO 205 colon
DU-145 prostate = tested on: DU-145 prostate
K-562 leukemia = tested on: K-562 leukemia
MALME-3M melanoma = tested on: MALME-3M melanoma
MDA-MB-231 breast = tested on: MDA-MB-231 breast
RXF 393 renal = tested on: RXF 393 renal
SF-268 CNS = tested on: SF-268 CNS
SF-295 CNS = tested on: SF-295 CNS
SF-539 CNS = tested on: SF-539 CNS
UACC-257 melanoma = tested on: UACC-257 melanoma
M14 melanoma = tested on: M14 melanoma

Measured: growth

O=C(Nc1c2ccccc2nc2ccccc12)c1ccccc1CN1C(=O)c2ccccc2C1=O
inactive: NCI-H23 lung 28.6% | NCI-H226 lung 40.2% | NCI-H322M lung 21% | HOP-62 NSCLC 37.4% | HOP-92 NSCLC 38.5% | NCI-H522 lung 23.7% | A549/ATCC NSCLC 18.8% | 786-0 renal 38.9% | DU-145 prostate 27.3% | K-562 leukemia 22.8% | MALME-3M melanoma 31.2% | MDA-MB-231 breast 34.3% | RXF 393 renal 43.9% | SF-268 CNS 34.3% | SF-295 CNS 31.7% | SF-539 CNS 21.6% | UACC-257 melanoma 38.5% | M14 melanoma 21%
active: NCI-H460 lung 3.79% | COLO 205 colon 9.84%

Cc1nc(/N=C(\N)NC(=O)Nc2ccccc2Cl)sc1C
inactive: NCI-H23 lung 42.6% | NCI-H226 lung 68% | NCI-H322M lung 51% | HOP-62 NSCLC 45% | NCI-H460 lung 12.1% | HOP-92 NSCLC 64.6% | NCI-H522 lung 18.6% | A549/ATCC NSCLC 47.8% | 786-0 renal 57.1% | COLO 205 colon 12.2% | DU-145 prostate 13.2% | K-562 leukemia 13.1% | MALME-3M melanoma 53.1% | MDA-MB-231 breast 50.5% | SF-268 CNS 60.6% | SF-295 CNS 12.6% | UACC-257 melanoma 69.5% | M14 melanoma 24%
active: RXF 393 renal 4.01% | SF-539 CNS 0.177%

Cc1ccc(-c2nc3c(c(-c4ccccc4)nn3-c3ccccc3)c(-c3ccc(O)cc3)c2C#N)cc1
active: RXF 393 renal -10.4% | SF-295 CNS -20.9%
inactive: NCI-H23 lung 67.5% | NCI-H226 lung 80% | NCI-H322M lung 88.5% | HOP-62 NSCLC 40% | NCI-H460 lung 27.4% | HOP-92 NSCLC 74.5% | NCI-H522 lung 69.4% | A549/ATCC NSCLC 52.3% | 786-0 renal 18.6% | COLO 205 colon 70.4% | DU-145 prostate 60.5% | K-562 leukemia 22.3% | MALME-3M melanoma 75.1% | MDA-MB-231 breast 45.9% | SF-268 CNS 60.2% | SF-539 CNS 15.2% | UACC-257 melanoma 93.9% | M14 melanoma 60.3%

COc1ccc(-n2c(N)c(-c3nc4ccccc4[nH]3)cc(C#N)c2=O)cc1
inactive: NCI-H23 lung 86.8% | NCI-H226 lung 35.3% | NCI-H322M lung 102% | HOP-62 NSCLC 90.8% | NCI-H460 lung 87.1% | HOP-92 NSCLC 84.7% | NCI-H522 lung 74.2% | A549/ATCC NSCLC 94.9% | 786-0 renal 92.5% | COLO 205 colon 105% | DU-145 prostate 87.9% | K-562 leukemia 93.5% | MALME-3M melanoma 92.1% | MDA-MB-231 breast 90.8% | RXF 393 renal 67.2% | SF-268 CNS 95.8% | SF-295 CNS 94.1% | SF-539 CNS 77.2% | UACC-257 melanoma 96.4% | M14 melanoma 109%

CN(C)CC#Cc1ccc2ncc(C#N)c(Nc3ccc(F)c(Cl)c3)c2c1
inactive: NCI-H23 lung 58.2% | NCI-H226 lung 60.8% | NCI-H322M lung 14.9% | HOP-62 NSCLC 67.8% | NCI-H460 lung 50.8% | HOP-92 NSCLC 56.1% | NCI-H522 lung 45.3% | A549/ATCC NSCLC 51% | 786-0 renal 49.4% | COLO 205 colon 71.3% | DU-145 prostate 22.4% | K-562 leukemia 51.4% | MALME-3M melanoma 45.1% | MDA-MB-231 breast 56.1% | RXF 393 renal 32.4% | SF-268 CNS 59.2% | SF-295 CNS 65.4% | SF-539 CNS 62.4% | UACC-257 melanoma 76% | M14 melanoma 40.5%

CNCCCNc1nc2ccccc2c2c(=O)c3cc(OC)ccc3sc12
inactive: NCI-H23 lung 79.6% | NCI-H226 lung 95.6% | NCI-H322M lung 85.7% | HOP-62 NSCLC 80.2% | HOP-92 NSCLC 52.4% | NCI-H522 lung 85.7% | A549/ATCC NSCLC 76.1% | 786-0 renal 79.1% | DU-145 prostate 65.4% | MALME-3M melanoma 99.4% | MDA-MB-231 breast 20% | RXF 393 renal 63.7% | SF-268 CNS 77.4% | SF-295 CNS 94.7% | SF-539 CNS 66.4% | UACC-257 melanoma 99.1% | M14 melanoma 29.9%
active: NCI-H460 lung 5.64% | COLO 205 colon -1.42% | K-562 leukemia -20.3%

CCOC(=O)c1c(C)nc2c(c1N)CC(=O)N2Cc1ccc(F)cc1
inactive: NCI-H23 lung 99.8% | NCI-H226 lung 90.8% | NCI-H322M lung 107% | HOP-62 NSCLC 82.1% | NCI-H460 lung 99.7% | HOP-92 NSCLC 71.5% | NCI-H522 lung 63.7% | A549/ATCC NSCLC 90.8% | 786-0 renal 98.3% | COLO 205 colon 103% | DU-145 prostate 100% | K-562 leukemia 93.3% | MALME-3M melanoma 116% | MDA-MB-231 breast 97.9% | RXF 393 renal 101% | SF-268 CNS 96.4% | SF-295 CNS 95.3% | SF-539 CNS 92.9% | UACC-257 melanoma 96% | M14 melanoma 94.8%

Cc1cccc(NCc2cn(-c3ccc(C(=O)O)cc3)nc2-c2ccc(C(=O)O)cc2)n1
inactive: NCI-H23 lung 110% | NCI-H226 lung 99.8% | NCI-H322M lung 105% | HOP-62 NSCLC 104% | NCI-H460 lung 104% | HOP-92 NSCLC 105% | NCI-H522 lung 95.8% | A549/ATCC NSCLC 104% | 786-0 renal 102% | COLO 205 colon 111% | DU-145 prostate 103% | K-562 leukemia 96.8% | MALME-3M melanoma 96.5% | MDA-MB-231 breast 95.2% | RXF 393 renal 115% | SF-268 CNS 96.2% | SF-295 CNS 102% | SF-539 CNS 98.5% | UACC-257 melanoma 109% | M14 melanoma 110%
